Inconclusive results are not listed. Where a call stands in place of a potency, no number is given. The source made the active and inactive calls. Calls come from the whole dose curve; as a rule, active = well fitted inhibition curve with a large enough effect; inconclusive = small, poorly fitted or top-dose-only effect, or effect the other way; inactive = flat fitted curve, though single readings scatter.
assay: Counterscreen Assay for Enhancers of SMN2 Splice Variant Expression: Modulation of SMN1 Expression for Further Probe SAR; conditions: HEK293 SMN1-luciferase reporter, luminescence, 30-36 h; series mostly up to 46.1 µM
From the text: NIH Chemical Genomics Center [NCGC] NIH Molecular Libraries Probe Production centers Network [MLPCN] MLPCN Grant: R03 MH084179-01 Assay Submitter (PI): Elliot Androphy NCGC Assay Overview: Spinal muscular atrophy (SMA) is caused by insufficient levels of the survival motor neuron protein SMN. The SMN locus on chromosome 5q13 contains two inverted copies of SMN called SMN1 and SMN2 which are 99% identical at the amino acid level. SMN1 is a fully functional protein and SMN2 skips exon 7 90% of the time. Skipping of exon 7 produces non-functional protein product. 10% of the SMN2 protein includes exon 7 and is fully functional. In the SMA disease state, mutations in the SMN1 locus are the cause of the disease state. Because only 10% of SMN2 is of the fully functional form, it is not sufficient to overcome the deficiency produced by the loss of the SMN1 product. A therapy that either increases the amount of SMN2 product made increases the inclusion of exon 7 has been proposed for the treatment of SMA. We have designed an assay to identify small molecules that can increase the amount of functional SMN2 product by appending a luciferase reporter gene after the native SMN2 gene, such that inclusion of exon 7 in the expressed product places the luciferase sequence in frame, thus generating functional luciferase enzyme. As a counterscreen for nonspecific modulators of expression, we have run compounds through a similar assay that measures expression of an SMN1-luciferase chimera.
NCGC Assay Protocol Summary: This screen utilizes a luciferase reporter gene assay, combining the promoter with the major portion of the native SMN1 cDNA (exons 1 -7, intron 8 , exon 8 fused to luciferase) stably expressed in HEK293 cells. Compounds that increase luciferase signal presumably enhance expression of the functional SMN1 splice variant. Passaging media contained DMEM w/ glutamax (+phenol red) 10% FCS, 1x pen/strep, 200 ug/ml hygro, 1x sodium pyruvate. Assay media contained DMEM w/ glutamax (-phenol red) 10% FCS, 1x pen strep, 1x pyruvate Sequence, Parameter, Value, Description (1) Cells, 5 uL, 2000 cells/well, 1536 TC treated White solid bottom plate (2) Time, 10-12 hours, 37C 5% CO2 (3) Compound, 23 nl, MLSMR Library (4) Control Compound, 23 nL, Sodium butyrate st 4.5mM (final) conc (5) Time, 30-36 hours, 37C 5% CO2 (6) Reagent, 3 ul, One Glo (TM) from Promega (7) Time, 5-15 minutes, Room temp (8) Detector, Viewlux: luminescent read, 60 second integration, high speed 2x binning Keywords: Spinal muscular atrophy, SMA, SMN2, high throughput screening, MLSMR, MLPCN, NIH Roadmap, qHTS and NCGC

For `NC(=O)C1CCN(c2nc(-c3ccc(Oc4ccccc4)cc3)cs2)CC1`, which Potency is on record?
The Potency was “inactive”.

With `Cc1cnc(N2CCC(C(N)=O)CC2)nc1-c1cccc(N(C)C)c1` as the molecule, how does the Potency read?
The Potency was “inactive”.

Which Potency does the source give for `CN(C)c1cccc(-c2cc(N3CCC(C(N)=O)CC3)ncn2)c1` here?
The Potency was “inactive”.

For `CN(C)c1ccc(-c2csc(N3CCC(C(N)=O)CC3)n2)cc1`, which Potency is on record?
Its Potency is “inactive”.

With `Cc1ccc(-c2ccnc(N3CCC(C(N)=O)CC3)n2)cc1` as the molecule, how does the Potency read?
Its Potency is 7.72 µM (active).

With `NC(=O)C1CCN(c2nnc(-c3ccc4c(c3)OCCCO4)s2)CC1` as the molecule, how does the Potency read?
The Potency was 1.54 µM (active).

For `NC(=O)C1CCN(c2nnc(-c3ccc(Br)cc3)s2)CC1`, which Potency is on record?
The Potency was 12.2 µM (active).

For `CN(C)c1cccc(-c2cnc(N3CCC(C(N)=O)CC3)s2)c1`, which Potency is on record?
The Potency was 0.772 µM (active).

With `CC(=O)Nc1ccc(-c2csc(N3CCC(C(N)=O)CC3)n2)cc1` as the molecule, how does the Potency read?
Its Potency is “inactive”.

With `NC(=O)C1CCN(c2ncc(-c3ccc(Cl)cc3)s2)CC1` as the molecule, how does the Potency read?
Its Potency is 9.72 µM (active).

For `N#Cc1ccccc1-c1csc(N2CCC(C(N)=O)CC2)n1`, which Potency is on record?
The Potency was “inactive”.

With `CC(=O)C1CCN(c2ncc(-c3cccc(N(C)C)c3)s2)CC1` as the molecule, how does the Potency read?
Its Potency is 12.2 µM (active).

With `CS(=O)(=O)c1ccc(-c2csc(N3CCC(C(N)=O)CC3)n2)cc1` as the molecule, how does the Potency read?
The Potency was “inactive”.

With `CN(C)c1cccc(-c2ncc(F)c(N3CCC(C(N)=O)CC3)n2)c1` as the molecule, how does the Potency read?
Its Potency is “inactive”.

With `Brc1ccc(-c2csc(N3CCNCC3)n2)cc1` as the molecule, how does the Potency read?
Its Potency is 30.7 µM (active).

With `NC(=O)C1CCN(c2nc(-c3cccc(F)c3)cs2)CC1` as the molecule, how does the Potency read?
The Potency was “inactive”.

For `NC(=O)C1CCN(c2nc(-c3ccc(OC(F)(F)F)cc3)cs2)CC1`, which Potency is on record?
Its Potency is “inactive”.

Which Potency does the source give for `NC(=O)C1CCN(c2nc(-c3ccccc3[N+](=O)[O-])cs2)CC1` here?
Its Potency is “inactive”.

Which Potency does the source give for `NC(=O)C1CCN(c2nc(-c3ccc4c(c3)OCCCO4)cs2)CC1` here?
Its Potency is 7.72 µM (active).

Which Potency does the source give for `NC(=O)C1CCN(c2nc(-c3ccccc3Cl)cs2)CC1` here?
Its Potency is “inactive”.

Which Potency does the source give for `NC(=O)N1CCN(c2nc(-c3ccc(Br)cc3)cs2)CC1` here?
The Potency was “inactive”.

For `NC(=O)C1CCN(c2ncc(Br)cn2)CC1`, which Potency is on record?
The Potency was “inactive”.

With `O=C(C1CCN(c2nc(-c3ccc(Br)cc3)cs2)CC1)N1CCNCC1` as the molecule, how does the Potency read?
The Potency was “inactive”.

Which Potency does the source give for `CN(C)c1cccc(-c2ccnc(N3CCC(C(N)=O)CC3)n2)c1` here?
Its Potency is “inactive”.

Which Potency does the source give for `NC(=O)C1CCN(c2nc(-c3cccc([N+](=O)[O-])c3)cs2)CC1` here?
The Potency was “inactive”.

For `NC(=O)C1CCN(c2ncc(-c3ccc4c(c3)OCCCO4)s2)CC1`, which Potency is on record?
The Potency was 0.487 µM (active).

Which Potency does the source give for `CC(C)(C)OC(=O)NC1CCN(c2nc(-c3ccc(Br)cc3)cs2)CC1` here?
The Potency was “inactive”.

For `N#CC1CCN(c2nc(-c3ccc(Br)cc3)cs2)CC1`, which Potency is on record?
Its Potency is “inactive”.

With `NC(=O)C1CCN(c2nc(-c3cccc(C(F)(F)F)c3)cs2)CC1` as the molecule, how does the Potency read?
The Potency was “inactive”.

With `CCOc1ccc(-c2csc(N3CCC(C(N)=O)CC3)n2)cc1` as the molecule, how does the Potency read?
Its Potency is “inactive”.

Which Potency does the source give for `NC(=O)C1CCN(c2ncc(-c3cccc(N4CCCC4)c3)s2)CC1` here?
Its Potency is 12.2 µM (active).

Which Potency does the source give for `Cc1cccc(-c2csc(N3CCC(C(N)=O)CC3)n2)c1` here?
The Potency was “inactive”.

For `CN(C)c1cccc(-c2cnc(N3CCC(C(N)=O)CC3)nc2)c1`, which Potency is on record?
Its Potency is 1.22 µM (active).

With `NC(=O)C1CCN(c2ncc(-c3cccc(N4CCCCC4)c3)s2)CC1` as the molecule, how does the Potency read?
The Potency was “inactive”.

For `CC(=O)C1CCN(c2ncc(-c3ccc4c(c3)OCCCO4)s2)CC1`, which Potency is on record?
The Potency was 4.87 µM (active).

With `O=C(Nc1ccccc1)C1CCN(c2nc(-c3ccc(Br)cc3)cs2)CC1` as the molecule, how does the Potency read?
Its Potency is “inactive”.

With `CCOC(=O)C1CCN(c2ncc(-c3ccc4c(c3)OCCCO4)s2)CC1` as the molecule, how does the Potency read?
Its Potency is 0.387 µM (active).

With `O=C(O)C1CCN(c2ncc(-c3ccc4c(c3)OCCCO4)s2)CC1` as the molecule, how does the Potency read?
Its Potency is 0.244 µM (active).

Which Potency does the source give for `NC1CCN(c2nc(-c3ccc(Br)cc3)cs2)CC1` here?
The Potency was 19.4 µM (active).

Which Potency does the source give for `Brc1ccc(-c2csc(N3CCC(c4nn[nH]n4)CC3)n2)cc1` here?
The Potency was “inactive”.

— PubChem BioAssay AID488821 (National Center for Advancing Translational Sciences (NCATS), 2010)
